# In the library only some 18% were active in any assay of this set; here they are far more common.
# IL-1B inflam inh – inhibitors of inflammasome signaling (IL-1 beta secretion); activity change, % at 57.5 µM; 360,000 tested, 4.7% active; THP-1 LPS/ATP IL-1B secretion, AlphaLISA, 16 h; active compounds read low; AID 743279; in the data active = activity change below about -50%; inconclusive = mostly about -30% to -49%
#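 THP-1 cells pretreated 1 hr with compounds (up to 57.5 uM final), then stimulated with LPS (250 ng/mL final) plus ATP (1.25 mM final); secreted IL-1B measured by AlphaLISA after 16 hr, decreased signal indicating inhibition.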
# DT40 TDP1 no CPT – qHTS for Inhibitors of human tyrosyl-DNA phosphodiesterase 1 (TDP1): qHTS in cells in absence of CPT | DT40 Tdp1-/- hTDP1 cells, no CPT, ATP luminescence, 48 h | Potency, µM (series often up to 46.2 µM), without a hit: top-dose activity change, negative = growth inhibition, usual class: inhibitors | 420,000 tested, 15% active; note: potency is the fitted concentration of half-maximal effect; nearly all actives have a fitted effect of over 55% in size
#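 Camptothecin absent (DMSO only). Human TDP1-complemented DT40 knockout cells, 400 cells/well, 37 °C for minimum 48 hr; ATP measured via CellTiter-Glo, 30 min dark incubation, luminescence.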
# TDP1 block – blocks human tyrosyl-DNA phosphodiesterase 1. Potency, µM (series often up to 130 µM), for inactives: at the highest dose activity change, negative = inhibition, usual class: inhibitors. 350,000 tested, 0.28% active. recombinant TDP1, AlphaScreen DNA substrate cleavage. Q9NUW8; note: potency is the fitted concentration of half-maximal effect; nearly all actives have a fitted effect of over 40% in size
# Target sequence (Q9NUW8 whole entry, looked up): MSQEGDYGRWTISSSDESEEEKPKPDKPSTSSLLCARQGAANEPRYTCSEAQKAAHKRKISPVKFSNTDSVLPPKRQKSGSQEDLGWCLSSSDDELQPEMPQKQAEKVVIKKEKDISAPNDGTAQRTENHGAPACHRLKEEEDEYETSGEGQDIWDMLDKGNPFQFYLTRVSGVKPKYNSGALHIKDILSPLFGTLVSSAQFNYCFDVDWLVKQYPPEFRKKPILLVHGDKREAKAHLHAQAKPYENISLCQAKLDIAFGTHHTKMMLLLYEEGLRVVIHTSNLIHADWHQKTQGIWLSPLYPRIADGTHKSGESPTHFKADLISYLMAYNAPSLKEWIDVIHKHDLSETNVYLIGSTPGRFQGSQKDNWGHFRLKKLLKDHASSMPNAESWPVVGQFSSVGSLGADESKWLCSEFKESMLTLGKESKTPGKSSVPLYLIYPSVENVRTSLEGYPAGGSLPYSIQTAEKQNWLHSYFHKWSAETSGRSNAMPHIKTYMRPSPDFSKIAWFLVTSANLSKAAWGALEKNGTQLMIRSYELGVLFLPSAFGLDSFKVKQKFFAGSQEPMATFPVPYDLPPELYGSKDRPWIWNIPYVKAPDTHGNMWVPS
#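 Signal: AlphaScreen proximity between streptavidin donor and anti-FITC acceptor beads on intact substrate. Reaction: Tdp1 1 nM, substrate 15 nM final, 5 min RT after 15 min compound preincubation.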
# TDP1 cell CPT – growth inhibition of DT40 Tdp1-/-;hTDP1 cells with camptothecin (screen for TDP1 inhibitors); chicken DT40 Tdp1-/-;hTDP1 cells + 20 nM CPT, ATP luminescence, 48 h; Potency, µM (top dose mostly 46.2 µM), for inactives: top-dose activity change, negative = growth inhibition, usual class: inhibitors; 420,000 tested, 12% active; note: potency is the fitted concentration of half-maximal effect; nearly all actives have a fitted effect of over 55% in size
#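 Chicken DT40 Tdp1-/- cells complemented with human TDP1, 400 cells/well, exposed to compounds plus 20 nM camptothecin for at least 48 h at 37 C; viability read as ATP content by CellTiter-Glo luminescence.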
# Six1-Eya2 blk – inhibitors of human Six1/Eya2 interaction; AlphaScreen GST-Six1/His-Eya2 binding, biochemical; active compounds read low; AID 651725; 360,000 tested, 0.56% active; activity change, % (test concentration not listed); in the data active = activity change below about -65%; inconclusive = mostly about -30% to -63%
#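 GST-Six1 + His-Eya2 (5X stock: 250/500 nM); Tris pH 8.0, 300 mM NaCl, 0.05% BSA, 0.02% Tween 20; GSH donor/Ni acceptor beads; 1 h 37 °C dark; AlphaScreen readout.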
# CtBP-E1A blk – CtBP/E1A binding inhibition; AlphaScreen GST-E1A/His-CtBP binding, 1536-well; active compounds read low; 340,000 tested, 0.49% active; activity change, % (concentration not given with the values); in the data active = activity change below about -65%; inconclusive = mostly about -30% to -63%
#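 GST-E1A and His-tagged CtBP (125 nM each as 5X stock) were preincubated with pin-transferred compound for 2 h at 37 °C in the dark, then glutathione donor and nickel acceptor beads were added for 1 h before AlphaScreen reading.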
# * marks the source's active call; other numbers are inactive results; ? = inconclusive; . = no result shown; [ ] = dose if it differs, or a comment. Unless noted, calls come from the whole dose curve; as a rule, active = well fitted curve in the direction sought with a large enough effect; inconclusive = small, poorly fitted or top-dose-only effect, or another doubt; inactive = no such curve, though single readings can be large; an effect the other way counts as inactive or inconclusive. % is set by controls: 0 for no effect and ±100 for the full control effect.
SMILES,IL-1B inflam inh,DT40 TDP1 no CPT,TDP1 block,TDP1 cell CPT,Six1-Eya2 blk,CtBP-E1A blk
COc1ccc(S(=O)(=O)N2CCN(C(=O)CC(C)C)CC2)cc1,10,2%,.,11%,4,4
COc1ccc2c(c1)OC[C@H]1c3cc4c(cc3O[C@@H]21)OCO4,.,-15%[9.04 µM],16%,-31%[9.04 µM],.,.
CC=CC1OCC(CC)C(CCC)O1 (stereo not given),0,-1%,.,8%,9,1
CCCCCCCCCC[n+]1ccc(/C=C/c2c[nH]c3ccccc23)cc1,.,0.11µM*,.,0.32µM*,.,.
Cc1ccc(Nc2c(C(C)C)c(C)c(C#N)c3nc4ccccc4n23)cc1,.,15µM*,.,18µM*,.,.
O=[N+]([O-])c1ccccc1/C=N/NC1=NCCN1,-7,-8%,.,2%,9,6
CCc1c(C(=O)Nc2ccncc2)csc1C,13,21µM*,1%,?,6,8
O=C(NCc1cccs1)c1ccc2sc([C@H]3C[C@H](O)[C@@H](CO)O3)nc2c1,23,-23%,.,-15%,-8,-9
COc1ccc(-c2nc3c(C#N)c[nH]n3c2NC2CCCC2)c(OC)c1,.,?,14%,12µM*,.,.
COc1cccc(NC(=S)N2CCN(c3ccc([N+](=O)[O-])cc3)CC2)c1,-18,10µM*,4%,6.5µM*,-1,6
Cc1nc(N2CCC(C(N)=O)CC2)c2c(-c3cccs3)csc2n1,23,21µM*,3%,?,-2,6
O=C(COC(=O)c1nc(Cl)ccc1Cl)NC1CCCCC1,1,10%,1%,-7%,0,1
CC(O)(c1ccccc1)C(C(c1ccccc1)N1CCOCC1)N1CCOCC1 (stereo not given),2,-14%,.,5%,0,10
COc1ccc(NC(=O)Cn2c(=O)sc3ccccc32)cc1,5,-18%,-2%,1%,11,-1
Cc1cc(NC(=O)CN(c2cccc(C)c2C)S(=O)(=O)c2ccccc2)ccc1Br,.,16µM*,.,18µM*,.,.
O=C(Cn1cnc2c(nnn2Cc2ccccc2F)c1=O)N1CCN(c2ccccc2)CC1,-14,?,2%,?,1,-3
Cc1ccc(S(=O)(=O)c2nc(S(C)(=O)=O)sc2N2CCOCC2)cc1,-59*,10%,2%,-20%,4,9
COc1cccc(-c2nc(CS(=O)(=O)CC(=O)NC3CCCc4ccccc43)c(C)o2)c1 (stereo not given),-10,18µM*,4%,23µM*,0,0
COc1ccc(NC(=O)c2cc(=O)c3cc(C)cc(C)c3o2)cc1,.,?,5%,?,.,.
O=C(Nc1ccccc1F)c1cnc(N2CCCCC2)c2ccccc12,.,23µM*,-14%,16µM*,.,.
CCN(CC)S(=O)(=O)c1ccc2oc(C(=O)NCc3ccc(F)cc3)c(C)c2c1,?,13µM*,0%,13µM*,-2,6
CCN(CC)C(=S)SCC(=O)Nc1cccc(C(F)(F)F)c1,-4,?,.,-11%,7,8
CCOCC(=O)Nc1cc(C(=O)NCCC(C)C)ccc1Cl,.,.,-3%,.,.,.
CCOC(=O)c1c(NC(=O)C(C)N2CCN(C(=O)c3ccco3)CC2)sc2c1CCCC2 (stereo not given),-57*,16µM*,10%,15µM*,-17,-18
O=C(CN1C(=O)c2ccccc2C1=O)OCc1nc2ccsc2c(=O)[nH]1,-4,10%,1%,-2%,-1,.
SMILES,IL-1B inflam inh,DT40 TDP1 no CPT,TDP1 block,TDP1 cell CPT,Six1-Eya2 blk,CtBP-E1A blk
COc1ccc(CCc2nnc(CCC(=O)NCC3CCCO3)o2)cc1 (stereo not given),14,-7%,3%,15%,17,5
Cc1ccc(NC(=O)CSc2nccn2Cc2ccccc2)cc1C,0,21µM*,-3%,?,-20,-17
C=CCOn1c(=O)c(-c2cccs2)[n+]([O-])c2ccccc21,-3,?,7%,23µM*,-8,-3
C[C@@H]1CCCCO[C@H](CN(C)Cc2ccc(Cl)c(Cl)c2)[C@H](C)CN([C@@H](C)CO)C(=O)c2cc(NC(=O)Nc3ccc(F)cc3)ccc2O1,?,5.8µM*,.,9.2µM*,-8,-14
CN(C)CC(CCC(CN(C)C)C(O)(c1ccccc1)c1ccccc1)C(O)(c1ccccc1)c1ccccc1 (stereo not given),-85*,18µM*,.,23µM*,1,-11
COc1ccc(-n2c(=O)c(CCC(=O)N3CCN(c4ccccc4O)CC3)nc3ccccc32)cc1,-29,?,.,26µM*,-11,1
Cc1nc2sc3c(c2c(=N)n1N)CC(C)(C)OC3,4,0%,6%,-2%,1,-5
CCCCC(CC)CNC(=O)C1CCC(CNS(=O)(=O)c2cccc3nsnc23)CC1 (stereo not given),.,21µM*,2%,?,.,.
O=C(NCc1cccs1)C1CCN(C(=O)N2CCOc3ccccc32)CC1,.,-7%,-1%,-22%,.,.
Nc1nc(-c2ccccc2)[nH]c(=O)c1N=O,23,?,1%,-16%,?,.
CCOC(=O)COc1ccc2c(c1)C(=O)CC(C)(c1cccnc1)O2 (stereo not given),?,-14%,5%,-1%,0,5
N#C/C(=C\c1cc([N+](=O)[O-])c(N2CCOCC2)cc1N1CCOCC1)c1nc2ccccc2[nH]1,?,23µM*,6%,?,?,-29
CC(C)(C)C1(O)CC(C(F)(F)F)=NN1C(=O)CCc1ccccc1 (stereo not given),0,-19%,-3%,-18%,3,5
C(=N\Nc1nc2ccccc2[nH]1)/c1ccc2ncccc2c1,0,0.82µM*,5%,?,2,-6
CSC(=S)N/N=C(\C)c1ccc(Br)cc1,50,2.9µM*,2%,?,0,-16
O=C(Nc1cc(C(F)(F)F)ccc1N1CCCCC1)c1cccc([N+](=O)[O-])c1,-2,16µM*,5%,?,-2,36
COc1ccc(Nc2c(-c3ccc(C)o3)nc3ccccn23)cc1,.,?,9%,?,.,.
CCOC(=O)/C(=C\c1ccccc1)C(=O)c1cc(C(C)=O)c(Nc2ccccc2)s1,-101*,9.2µM*,-1%,8.2µM*,5,10

# Bioassay records: PubChem, National Center for Advancing Translational Sciences (NCATS)
